# High-throughput results as filed in PubChem BioAssay.
# Shown are actives, neighbours in structure and some others; about 19% of the full set was active somewhere.
# HT1080 IDH1KD tx – qHTS for induction of synthetic lethality in tumor cells producing 2HG: qHTS for the HT-1080-IDH1KD cell line | HT-1080 IDH1 knockdown viability, ATP luminescence, 48 h | Potency, µM (doses to about 46.1 µM), without a hit: at the highest dose activity, negative = toxicity, actives largely listed as cytotoxic | 360,000 compounds, 2% hits | AID 686971, 2013;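 also: potency is read from the fitted curve at half-maximal effect; 0% = DMSO wells and -100% = cell-free medium wells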
#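 CellTiter-Glo luminescence after 48 h compound exposure at 37 degrees C of IDH1-knockdown HT-1080 cells in 5% FBS RPMI. %Activity scaled between DMSO wells and cell-free media wells, with curves fitted and assigned curve classes.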
# DT40 TDP1 CPT – qHTS for Inhibitors of human tyrosyl-DNA phosphodiesterase 1 (TDP1): qHTS in cells in presence of CPT. chicken DT40 Tdp1-/-;hTDP1 cells + 20 nM CPT, ATP luminescence, 48 h. Potency, µM (titrated, usually from 46.2 µM), without a hit: top-dose activity change, negative = growth inhibition, actives largely listed as inhibitors. 420,000 compounds, 12% hits. AID 686979, 2013; also: potency is read from the fitted curve at half-maximal effect; nearly all actives have a fitted effect of over 55% in size
#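 Chicken DT40 Tdp1-/- cells complemented with human TDP1, 400 cells/well, exposed to compounds plus 20 nM camptothecin for at least 48 h at 37 C; viability read as ATP content by CellTiter-Glo luminescence.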
# IL-1B inflam inh – qHTS for Inhibitors of Inflammasome Signaling: IL-1-beta AlphaLISA Primary Screen; 360,000 compounds, 4.7% hits; activity change, % at 57.5 µM; AID 743279, 2014; THP-1 LPS/ATP IL-1B secretion, AlphaLISA, 16 h; active compounds read low; in the data active = activity change below about -50%; inconclusive = mostly about -30% to -49%
#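 Secreted IL-1B measured by AlphaLISA bead assay after 16 h compound exposure of THP-1 cells; compounds (final up to 57.5 uM) added 1 h before LPS (250 ng/mL) and ATP (1.25 mM) stimulation; lower signal means less secretion.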
# TDP1 cell noCPT – qHTS for Inhibitors of human tyrosyl-DNA phosphodiesterase 1 (TDP1): qHTS in cells in absence of CPT; DT40 Tdp1-/- hTDP1 cells, no CPT, ATP luminescence, 48 h; Potency, µM (highest dose often 46.2 µM), without a hit: at the top dose activity change, negative = growth inhibition, actives largely listed as inhibitors; 420,000 compounds, 15% hits; also: potency is read from the fitted curve at half-maximal effect; nearly all actives have a fitted effect of over 55% in size
#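 Chicken DT40 Tdp1-/- cells stably complemented with human TDP1 were seeded at 400 cells/well with DMSO in place of 20 nM camptothecin. After compound pinning, cells grew at least 48 hr at 37 °C; viability read by CellTiter-Glo luminescence.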
# HT1080-NT tox – qHTS for induction of synthetic lethality in tumor cells producing 2HG: qHTS for the HT-1080-NT fibrosarcoma cell line. Potency, µM (series often up to 46.1 µM), for inactives: at the top dose activity, negative = less viability, usual class: cytotoxic. HT-1080-NT fibrosarcoma viability, CellTiter-Glo ATP luminescence, 48 h. 360,000 compounds, 1.6% hits. AID 686970, 2013;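 also: NT is the 2HG producing partner of a matched IDH1 knockdown line; potency is read from the fitted curve at half-maximal effect; 0% = DMSO-treated cells and -100% = media-only wells without cells; nearly all actives have a fitted effect of over 55% in size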
#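 Viability by CellTiter-Glo luminescence after 48 h compound exposure at 37C of HT-1080-NT cells (750/well, RPMI, 5% FBS). % activity scaled between DMSO wells and medium-only wells, then curve-fitted and categorized by curve class.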
# * hit, by the source's call; i = inactive; ? = inconclusive; . = no result given; [ ] = remark or other dose. Unless noted, calls follow the shape of the dose curve; as a rule, active = well fitted curve in the direction sought with a large enough effect; inconclusive = small, poorly fitted or top-dose-only effect, or another doubt; inactive = no such curve, though single readings can be large; an effect the other way counts as inactive or inconclusive. Unless noted, % is scaled to controls: 0 for no effect and ±100 for the full control effect.
SMILES,HT1080 IDH1KD tx,DT40 TDP1 CPT,IL-1B inflam inh,TDP1 cell noCPT,HT1080-NT tox
COCC(C)N1CC(O)=C(c2nc(-c3ccc(Cl)cc3)cs2)C1=N (stereo not drawn),-20%,-27%,-53*,-28%,-22%
CCN(CC(=O)Nc1ccccc1SC)Cc1nc2ccccc2c(=O)[nH]1,-7%,0.65µM*,66,2.1µM*,0%
CCCCCCn1c(N2CCN(c3cccc(Cl)c3)CC2)nc2c1c(=O)[nH]c(=O)n2C,-6%,?,?,23µM*,0%
COc1cccc(NC(=O)CN(C)C(=O)CNC(=O)c2ccc3ccccc3c2)c1,-23%,-1%,-100*,5%,-1%
CCOC(=O)C1CCN(S(=O)(=O)c2ccc(CN3C(=O)c4cccnc4C3=O)cc2)CC1,3%,-12%,-10,9%,0%
Cc1cc(C)c2cc(C#N)c(NCCNC(=O)c3ccccc3)nc2c1,1%,?,-27,?,21%
O=C(CNC1CCCCCC1)c1cccs1,-2%,-3%,0,-26%,-2%
Cc1ccc(Cl)cc1NC(=O)CCCN1C(=O)c2cccnc2C1=O,-2%,9%,30,-3%,2%
CC1(C)CC(=NO)CC(C)(C)N1,5%,-2%,0,-3%,6%
CCCN1Cc2cccc(C(N)=O)c2C1=O,-3%,8.2µM*,41,?,-6%
Nc1nc(SCC(=O)N2CCCc3ccccc32)n[nH]1,0%,-6%,8,-27%,3%
C=CCn1c(SCC(=O)Nc2c(C)n(C)n(-c3ccccc3)c2=O)nc2sc(C)c(-c3ccccc3)c2c1=O,-26%,29µM*,-30,?,-15%
CC(Sc1ncnc2ccccc12)C(=O)Nc1ccc2c(c1)OCCO2 (stereo not drawn),-30%,15µM*,-12,13µM*,-20%
Cc1cccc(C(=O)NCC(c2ccco2)N2CCc3ccccc32)c1 (stereo not drawn),-8%,?,-58*,15µM*,-15%
NC(=S)N/N=C/c1ccc2ccccc2c1,2%,23µM*,7,23µM*,-2%
C=CCNc1nc2cc(-c3ccccc3OC)sc2c(=O)n1C,6%,?,13,?,-1%
Cc1cc(C)c(C(N)=O)c(SCC(=O)c2cc(C)n(-c3cc(C)on3)c2C)n1,-5%,1.2µM*,23,0.52µM*,-2%
Nc1nonc1N/N=C/c1c(O)ccc2ccccc12,?,32%,-59*,-54%,-17%
Cc1ccc2cccc(NC(=S)NC(=O)c3ccccc3)c2n1,-4%,18µM*,24,?,-18%
CC(NC(=O)C1CCN(C(=O)Nc2ccccc2)CC1)c1ccccc1Cl (stereo not drawn),1%,1%,-19,?,-2%
O=C1CNC(c2ccccc2)C(c2ccccc2)N1 (stereo not drawn),10%,5%,-9,-1%,-2%
Cc1nn(C)cc1/C=C/C(=O)c1ccccc1,?,-26%,?,-23%,?
Cc1ccc(NC(=O)c2cc3c(Cl)nc4ccc(C)cc4c3s2)c(Cl)c1,.,0%,.,?,.
COc1ccccc1NC(=O)COC(=O)/C=C/c1cccs1,20%,?,0,-22%,2%
O=C(NCC1CCC2(CCN(Cc3c[nH]c4ccccc34)CC2)O1)C1CCOCC1 (stereo not drawn),.,-8%[9.04 µM],.,-11%,.
SMILES,HT1080 IDH1KD tx,DT40 TDP1 CPT,IL-1B inflam inh,TDP1 cell noCPT,HT1080-NT tox
CCN(CC)C(=O)CSc1nc2ccsc2c(=O)n1CCCC(=O)NCCc1ccc(S(N)(=O)=O)cc1,6%,4.1µM*,-10,29µM*,3%
COc1ccc(-c2ccc(OC)cc2)cc1,10%,6%,-11,1%,6%
Cc1cccc(C)c1NC(=O)C(c1cc2ccccc2o1)N1CCC(c2ccccc2)CC1 (stereo not drawn),13%,16µM*,25,15µM*,-1%
Cc1ccc(NC(=O)c2c(C)nc3sc(C(=O)Nc4ccc(F)cc4)c(N)c3c2-c2ccccc2Cl)c(C)c1,.,?,.,-8%,.
FC(F)(F)c1ccccc1-c1nc(NC2CCNCC2)c2ccccc2n1,.,15µM*,.,?,.
O=C(Nc1cccnc1Oc1ccc(Cl)cc1)c1cccc2ccccc12,-10%,-10%,-57*,?,-8%
CC(=O)c1ccc(N2CCN(Cc3cc(=O)n4c(-c5ccccc5)csc4n3)CC2)cc1,-18%,?,31,21µM*,?
CNC(=O)c1c(NC(=O)c2ccc(S(=O)(=O)N3CC(C)OC(C)C3)cc2)sc2c1CCN(C(C)C)C2 (stereo not drawn),0%,?,i,?,-7%
COc1ccc2oc(C(=O)Nc3ccccc3N3CCOCC3)c(C)c2c1,0%,-24%,15,?,-7%
CCCCCCCCN1C(=O)[C@H](CC(=O)N2CCCC2)C[C@@]2(C(=O)OCC)CCCC=C12,?,8.2µM*,?,8.2µM*,?
CC(C)S(=O)(=O)N1CCCC(c2cc(C(=O)NCc3cccnc3)no2)C1 (stereo not drawn),7%,-23%,0,-9%,22%
CC(C)COP(=O)(c1ccc(N(C)C)cc1)C(O)c1ccccc1F (stereo not drawn),-1%,-19%,-15,0%,4%
CCCCCCCCCCCCCCCC[N+](C)(C)CCN(Cc1ccc(OC)cc1)c1ncccn1,18µM*,4µM*,32,2.5µM*,16µM*
Cc1nc(NC(=O)c2cc3c(C)nn(-c4ccccc4)c3s2)sc1C(=O)Nc1ccccc1,10%,?,21,21µM*,3%
CCN(CC)S(=O)(=O)c1ccc(OC)c(NC(=O)c2cccc(C)c2[N+](=O)[O-])c1,0%,?,?,-28%,-8%
COc1ccc(-c2oc3c(c2C(=O)OCCO)C(OCCCO)CCC3)cc1 (stereo not drawn),10%,?,5,?,8%
